# Measurements as given in PubChem BioAssay (Tox21).
# Several values for one entry are separate records, joined by “and”; a condition that tells them apart may be missing. Identical values can stand only once. A number with no mark means an inactive call. Results filed as inconclusive are left out. A call without a number means that no potency is given here. Activity calls are given as the source filed them. Unless noted, calls come from the whole dose curve; as a rule, active = well fitted curve in the direction sought with a large enough effect in the repeat runs; inconclusive = weak or mixed curves; inactive = no such curve, though single readings can be large; an effect the other way counts as inactive or inconclusive.
# Legend:
# [1] = qHTS assay to identify small molecule agonists of the hypoxia (HIF-1) signaling pathway - cell viability counter screen (AID 1224844; calls by dose curve; note: nearly all actives have a fitted effect of over 50% in size; note: potency is the fitted concentration of half-maximal effect)
# Summary of the method: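 ME-180 HRE-bla cells, 2,000/well, 0.5% dialyzed FBS; 5 hr settle, 17 hr compound at 37C/5% CO2; CCF4-AM reporter read first, then CellTiter-Glo luminescence after 30 min RT.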
# [2] = qHTS assay to identify small molecule agonists of H2AX (AID 1224845; active = well fitted activation curve with a large enough effect in the signal ratio in the repeat runs, not every such curve was filed as active; the % refers to the signal ratio; note: potency is the fitted concentration of half-maximal effect)
# Summary of the method: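 Phospho-H2AX Ser139 measured by HTRF (ex 320 nm; em 665 and 620 nm) after 24 hr antibody incubation. Compounds, 15 concentrations, 0.76% DMSO, were applied to CHO-K1 cells for 3hr at 37C before lysis.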
# [3] = qHTS assay to identify small molecule agonists of H2AX - cell viability counter screen (AID 1224847; calls by dose curve; note: nearly all actives have a fitted effect of over 30% in size; note: potency is the fitted concentration of half-maximal effect)
# Summary of the method: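 Viability of CHO-K1 (wild type) cells after 3 hr compound exposure was measured by CellTiter-Glo luminescence.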
# [4] = qHTS assay to identify small molecule antagonists of the estrogen related receptor (ERR) signaling pathway from Tox21 library (AID 1224848); note: nearly all actives have a fitted effect of over 50% in size; note: potency is the fitted concentration of half-maximal effect
# Summary of the method: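 Antagonist-mode screen of the Tox21 10K library in an NTP-provided ERR reporter cell line; 18 h compound exposure at 37 C, luminescence measured with ONE-Glo.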
# [5] = qHTS assay to identify small molecule agonists of the estrogen related receptor (ERR) signaling pathway from Tox21 library (AID 1224849; calls by dose curve; note: nearly all actives have a fitted effect of over 15% in size); settings: ERR reporter cell line, ONE-Glo luciferase, 18 h; at 92.4 µM (top of the series) unless noted
# Summary of the method: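 ERR cells, 6 h pre-incubation 37 C/5% CO2; cpd in DMSO pinned; 18 h 37 C; ONE-Glo added, 30 min RT; luminescence read. Agonist mode, qHTS.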
# [6] = qHTS RealTime-Glo MT Cell Viability Assay in HepG2 cells - 24 hour (AID 1224867); note: nearly all actives have a fitted effect of over 50% in size; note: potency is the fitted concentration of half-maximal effect
# Summary of the method: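 Luminescence read-out: viable HepG2 cells reduce a prosubstrate to a NanoLuc substrate, giving a signal proportional to live cell number. Reads taken at 0, 8, 16, 24, 32 and 40 h of compound exposure at 37 C.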
# [7] = qHTS RealTime-Glo MT Cell Viability Assay in HEK293 cells - 32 hour (AID 1224868); note: nearly all actives have a fitted effect of over 50% in size; note: potency is the fitted concentration of half-maximal effect
# Summary of the method: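 Nonlytic real-time viability readout: viable cells convert prosubstrate to NanoLuc substrate, giving luminescence proportional to live cell number. HEK293, 600 cells/well, compound added after 5 h, continuous culture at 37 C.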
# [8] = qHTS RealTime-Glo MT Cell Viability Assay in HepG2 cells - 40 hour (AID 1224870); note: nearly all actives have a fitted effect of over 50% in size; note: potency is the fitted concentration of half-maximal effect
# Summary of the method: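 Real-time viability: cells seeded at 600 per well together with NanoLuc and cell-permeant prosubstrate, compounds added after 5 h incubation. Luminescence tracked at 0, 8, 16, 24, 32 and 40 h of exposure.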
# [9] = A CellTox Green Cytotoxicity Assay to monitor cytotoxicity in HEK293 cells - 0 hour (AID 1224869); note: nearly all actives have a fitted effect of over 50% in size
# Summary of the method: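 Nonlytic real-time cytotoxicity: HEK293 + CellTox Green reagent plated, 5 h preincubation, pintool compound addition (23 nL in DMSO), 37 C for 40 h, fluorescence measured at successive time points.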
# [10] = qHTS assay to identify small molecule agonists of the hypoxia (HIF-1) signaling pathway (AID 1224846; active = well fitted activation curve with a large enough effect in the signal ratio in the repeat runs, not every such curve was filed as active; the % refers to the signal ratio)
# Summary of the method: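 Cell line: CellSensor HRE-bla ME-180; 2,000 cells/well; 0.5% dialyzed FBS; 5 h preincubation; DMSO compound pin transfer; 17 h, 37C, 5% CO2; CCF4-AM added; bla FRET signal scored for activation.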
SMILES,Potency [1],Potency [2],Potency [3],Potency [4],"activity change, positive = activation [5]",Potency [6],Potency [7],Potency [8],Potency [9],Potency [10]
C[n+]1cc2c3c(ccc2c2ccc4cc5c(cc4c21)OCO5)OCO3,2.61 µM (active),0.956 µM (active),0.852 µM (active),2.91 µM (active),-68.3% [at 19 µM],0.827 µM (active),0.522 µM (active),1.04 µM (active),,
CCCCCCCCCCCCCCCC[N+](C)(C)CCN(Cc1ccc(OC)cc1)c1ncccn1,21.3 µM (active),inactive,43.8 µM (active),21.1 µM (active),-53.6% [at 42.5 µM],6.74 µM (active),0.952 µM (active),5.35 µM (active),inactive,
CSc1ccc(/C=C2/C(C)=C(CC(=O)O)c3cc(F)ccc32)cc1,10.7 µM (active),inactive,inactive,inactive,-7.17% [at 42.5 µM],inactive,inactive,inactive,,
O=c1[nH]sc2cc(Cl)ccc12,0.535 µM (active),inactive,inactive,0.106 µM (active),,26.8 µM (active),inactive,,,
CCCCC(CC)COP(=O)(O)OCC(CC)CCCC (stereo unspecified),17.4 µM (active) and 5.49 µM (active),inactive,inactive,30.7 µM (active) and 27.3 µM (active),-51.6% and -55.8%,inactive,,inactive,inactive,
CC(C)=CCOc1ccc(/C=C/C(=O)c2ccc(OCC=C(C)C)cc2OCC(=O)O)cc1,inactive,inactive,inactive,,-23.7% [at 42.5 µM],,inactive,inactive,inactive,
CCCN(CCC)C(=O)C(CCC(=O)OCCCN1CCN(CCOC(=O)Cc2c(C)n(C(=O)c3ccc(Cl)cc3)c3ccc(OC)cc23)CC1)NC(=O)c1ccccc1 (stereo unspecified),19 µM (active),inactive,inactive,29.8 µM (active),-47.5% [at 42.5 µM],,,inactive,inactive,
CCOc1nc2cccc(C(=O)OC(C)OC(=O)OC3CCCCC3)c2n1Cc1ccc(-c2ccccc2-c2nn[nH]n2)cc1 (stereo unspecified),19.5 µM (active),45 µM (active),63.5 µM (active),34.3 µM (active),,,9.76 µM (active),,inactive,
Cc1cccc2c1cc1ccc3cccc4ccc2c1c34,inactive,inactive,inactive,inactive,,inactive,,inactive,,
CCCCCCCCCCCCCCCCCC[N+](C)(C)C,55.1 µM (active),inactive,90.1 µM (active),24.4 µM (active),,,7.79 µM (active),,inactive,
C[C@@H](NCCCc1cccc(C(F)(F)F)c1)c1cccc2ccccc12,23.9 µM (active),49.2 µM (active),49.2 µM (active),26.6 µM (active),-58.9% [at 42.5 µM],,23.9 µM (active),15.1 µM (active),inactive,
C[C@H](CCC(=O)O)[C@H]1CC[C@H]2[C@@H]3CC[C@@H]4C[C@H](O)CC[C@]4(C)[C@H]3CC[C@]12C,43.5 µM (active) and 34.7 µM (active),89.4 µM (active) and 56.6 µM (active),100 µM (active) and 80 µM (active),inactive,,inactive,inactive,inactive,inactive,
Cc1c(C)c2c(c(C)c1OC(=O)CCC(=O)O)CC[C@@](C)(CCC[C@H](C)CCC[C@H](C)CCCC(C)C)O2,1.4 µM (active),inactive,inactive,inactive,-23.6%,,,55.6 µM (active),inactive,
O=C1C=CC(=O)N1,11.3 µM (active),14.6 µM (active),82.2 µM (active),inactive,-71.7%,,12.6 µM (active),22.5 µM (active),,
CCCCC(CC)CN=C(N)NC(N)=NCCCCCCN=C(N)NC(N)=NCC(CC)CCCC (stereo unspecified),23.9 µM (active),inactive,43.8 µM (active),6.68 µM (active),-65.1% [at 42.5 µM],,5.35 µM (active),8.49 µM (active),inactive,
Oc1ccc(Cl)cc1Sc1cc(Cl)ccc1O,26.8 µM (active),inactive,35.7 µM (active),10.8 µM (active) and 11.9 µM (active),,,19.5 µM (active) and 23.9 µM (active),,inactive,
CCc1cc(SCc2sc(-c3ccc(C(F)(F)F)cc3)nc2CN2CCN(c3ccc(OC)cc3)CC2)ccc1OCC(=O)O,3.89 µM (active),50.5 µM (active),89.8 µM (active),17.2 µM (active),-62.5%,,19.5 µM (active),inactive,inactive,

SMILES,Potency [1],Potency [2],Potency [3],Potency [4],"activity change, positive = activation [5]",Potency [6],Potency [7],Potency [8],Potency [9],Potency [10]
C[C@]12CCC(=O)C=C1CC[C@@H]1[C@@H]2[C@@H](O)C[C@@]2(C)[C@H]1CC[C@]2(O)C(=O)COC(=O)CCC(=O)O,inactive,inactive,inactive,,,inactive,inactive,inactive,inactive,
CC(C)(C)C(=O)OCOC(=O)[C@@H]1N2C(=O)[C@@H](NC(=O)[C@H](N)c3ccccc3)[C@H]2SC1(C)C,inactive,inactive,inactive,inactive,0.778% [at 42.5 µM],,inactive,inactive,inactive,
O=C(Nc1cccc([N+](=O)[O-])c1)c1cc2ccccc2cc1O,inactive,inactive,11.3 µM (active),,-21.9%,inactive,,inactive,inactive,
COc1c(C)c2c(c(O)c1C/C=C(\C)CCC(=O)O)C(=O)OC2,0.151 µM (active),0.875 µM (active),inactive,inactive,,inactive,,inactive,inactive,
CN(C/C=C/C#CC(C)(C)C)Cc1cccc2ccccc12,inactive,,55.2 µM (active),,,,,inactive,inactive,inactive
CC/C(=C(\c1ccc(O)cc1)c1ccc(OCCN(C)C)cc1)c1ccccc1,55.1 µM (active),,90 µM (active),48.7 µM (active),-78.4%,61.8 µM (active),19.5 µM (active),,inactive,
Cc1cccc(N(C)C(=S)Oc2ccc3c(c2)C2CCC3C2)c1 (stereo unspecified),inactive,inactive,,inactive,-2.97% [at 42.5 µM],,inactive,inactive,inactive,
Cc1ccc2oc(CN(Cc3ccccc3)C(=O)Nc3c(F)cc(F)cc3F)c(-c3ccc(Cl)cc3)c2c1,inactive,inactive,,23.6 µM (active),-42.4%,,inactive,,inactive,
c1cc(C(c2ccc(OCC3CO3)cc2)c2ccc(OCC3CO3)cc2)ccc1OCC1CO1 (stereo unspecified),inactive,inactive,inactive,,,,,54.9 µM (active),inactive,
CCCCCCCCOC(=O)c1ccc(O)cc1,48.8 µM (active),inactive,89.5 µM (active) and 101 µM (active),,,inactive,27.4 µM (active),inactive,inactive,
COC(=O)C1=C(C)NC(C)=C(C(=O)OCCc2ccc(N3CCN(C(c4ccccc4)c4ccccc4)CC3)cc2)C1c1cccc([N+](=O)[O-])c1 (stereo unspecified),inactive,inactive,inactive,,,inactive,inactive,inactive,,
CCOC(=O)/C=C(C)/C=C/C=C(C)/C=C/c1c(C)cc(OC)c(C)c1C,inactive,inactive,,,,,,inactive,,
Clc1ccc2n[nH]nc2c1,inactive,inactive,inactive,,,inactive,inactive,inactive,inactive,
CC(=O)SC[C@@H](Cc1ccccc1)C(=O)NCC(=O)OCc1ccccc1,inactive,inactive,inactive,,,inactive,inactive,inactive,inactive,
CC(C)(C)c1ccc(C(=O)CCCN2CCC(OC(c3ccccc3)c3ccccc3)CC2)cc1,19 µM (active),inactive,55.2 µM (active),,,21.3 µM (active),9.52 µM (active),19 µM (active),,
Nc1ccc2cc(S(=O)(=O)O)cc(O)c2c1N=Nc1ccccc1C(F)(F)F,inactive,,,inactive,0.11%,inactive,inactive,inactive,inactive,inactive
